Results: PubChem BioAssay AID624273 (Broad Institute, 2012)
Among all 1,000 compounds or so, about 230 (23%) were called active. About 1% were inconclusive and are not listed. No rule for the calls is given here. Some of the results follow. Entries with a potency or affinity are not part of this list.

What follows are compounds tested against Long-chain-fatty-acid--AMP ligase FadD28 (Mycobacterium tuberculosis (strain ATCC 25618 / H37Rv)) (UniProt P9WQ59) (assay: inhibitors of FadD28 bisubstrate probe binding, dose response, biochemical, fluorescence polarization, cherry-pick (AID 624273)). Details: series mostly up to 50 µM; activity change, negative = inhibition: at the top concentration.
Long-chain-fatty-acid--AMP ligase FadD28 (Mycobacterium tuberculosis (strain ATCC 25618 / H37Rv)), sequence (P9WQ59 whole entry, looked up): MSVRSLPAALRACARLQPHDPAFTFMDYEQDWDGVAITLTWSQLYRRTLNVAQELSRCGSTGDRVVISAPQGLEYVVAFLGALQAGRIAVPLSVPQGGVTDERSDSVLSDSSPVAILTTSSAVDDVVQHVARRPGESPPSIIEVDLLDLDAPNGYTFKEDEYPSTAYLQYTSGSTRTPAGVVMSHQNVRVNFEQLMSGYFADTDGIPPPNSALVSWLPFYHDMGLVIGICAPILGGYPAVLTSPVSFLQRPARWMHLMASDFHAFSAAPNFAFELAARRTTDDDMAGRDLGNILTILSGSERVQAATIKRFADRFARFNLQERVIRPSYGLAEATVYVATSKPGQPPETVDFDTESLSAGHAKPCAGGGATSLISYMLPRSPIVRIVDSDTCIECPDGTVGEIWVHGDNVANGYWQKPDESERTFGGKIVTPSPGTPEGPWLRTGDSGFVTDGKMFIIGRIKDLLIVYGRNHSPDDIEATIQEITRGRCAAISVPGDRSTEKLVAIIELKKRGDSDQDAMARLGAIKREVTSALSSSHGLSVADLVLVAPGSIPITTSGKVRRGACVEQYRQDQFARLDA

| SMILES | activity change, negative = inhibition |
| --- | --- |
| CCCc1cc(=O)[nH]c(SCc2ccc(C#N)cc2)n1 | -3.34% (inactive) |
| COc1ccccc1-c1cnc(C(O)c2cc(C)c(OC)c(C)c2)[nH]1 (stereo not given) | -4.76% (inactive) |
| O=C(NNC(=O)C1CC1)Nc1ccc(Cl)cc1 | -0.529% (inactive) |
| O=C(NCCN1CCN(c2ccccc2F)CC1)c1cccn2c(=O)c3ccccc3nc12 | -3.39% (inactive) |
| CCOc1ccc(OCCNC2CCCC2)cc1 | -3.63% (inactive) |
| CC(C)(C)C1CCc2c(sc(NC(=O)C3CCCO3)c2C(N)=O)C1 (stereo not given) | -2.01% (inactive) |
| O=C(O)Cn1c(CCS(=O)(=O)c2ccc(Br)cc2)nc2ccccc21 | -2.94% (inactive) |
| COc1ccc(-c2cc(C(F)(F)F)c3c(=O)n(-c4ccccc4)[nH]c3n2)cc1 | -16.9% (inactive) |
| O=C(CSc1ccc(Cl)cc1)NC1=NN(c2ccccc2)C(=O)C1 | -7.19% (inactive) |
| C[C@@H]1CN([C@H](C)CO)C(=O)c2cc(NC(=O)Nc3ccc(C(F)(F)F)cc3)ccc2O[C@H]1CN(C)S(=O)(=O)c1ccccc1 | -3.14% (inactive) |
| N#CCCN(CCC#N)C(=O)C1c2ccccc2Oc2ccccc21 | -14.3% (inactive) |
| CCCCCCn1cc(C(=O)O)c(=O)c2cc(F)c(N3CCN(C)CC3)cc21 | -6.74% (inactive) |
| O=C(NNC(=O)C1CC=CCC1)c1ccccc1Cl (stereo not given) | -7.49% (inactive) |
| COc1ccc(CCNC(=O)CSc2nc3[nH]ncc3c(=O)n2-c2ccc(Cl)cc2Cl)cc1OC | 6.51% (inactive) |
| O=C(CSc1nnc(CNc2ccc(Cl)cc2)o1)Nc1nc2c(s1)CCCC2 | -4.67% (inactive) |
| COCC(C)N=Cc1c(O)[nH]c2ccccc12 (stereo not given) | -3.22% (inactive) |
| CC1=C(C(=O)OCCCBr)C(c2ccc3c(c2)OCO3)NC(=O)N1 (stereo not given) | 7.23% (inactive) |
| CN1CC(C(=O)c2ccc(Cl)cc2)C(c2ccc(N(C)C)cc2)C1 (stereo not given) | -12.5% (inactive) |
| CC(=O)Oc1ccc(-c2nc(-c3cccnc3)no2)cc1 | -0.647% (inactive) |
| COc1ncnc(-c2ccccc2)c1-c1ccccc1 | -5.28% (inactive) |
| COCC(=O)Nc1ccc(Br)cc1C | -4.66% (inactive) |
| COc1cc(/C=N/n2c(COc3ccccc3)n[nH]c2=S)cc(OC)c1OC(C)=O | -3.5% (inactive) |
| O=C(CN1C(=O)/C(=C/c2ccco2)SC1=S)NC1CCS(=O)(=O)C1 (stereo not given) | -10.4% (inactive) |
| COc1ccc(/C=C2\SC(=O)N(CC(=O)Nc3ccccc3O)C2=O)cc1OC | -6.42% (inactive) |
| COc1ccc(C(=O)Nc2ccncc2)cc1OC | -2.23% (inactive) |
| O=C(NCCS(=O)(=O)N1CCN(c2cccc(Cl)c2)CC1)c1cc(=O)c2ccccc2o1 | 1.84% (inactive) |
| COc1cc2cc(C(N)=O)c(N)nc2cc1OC | -1.59% (inactive) |

| SMILES | activity change, negative = inhibition |
| --- | --- |
| Cc1nc(-c2cccs2)ccc1C(=O)O | -6.58% (inactive) |
| COCCCNC(=S)N/N=C/c1cccc(OC)c1O | -6.99% (inactive) |
| O=[N+]([O-])c1cccc(/C=N/n2c(C3CCCCC3)n[nH]c2=S)c1 | -19.2% (inactive) |
| CC1CCN(S(=O)(=O)c2ccc(C(=O)Nc3nnc(C4=COCCO4)o3)cc2)CC1 | 6.34% (inactive) |
| O=C(COC(=O)c1cccc(S(=O)(=O)N2CCCC2)c1)Nc1cccc(Br)c1 | -1.15% (inactive) |
| CCN(CC)S(=O)(=O)c1ccc(NC(=O)COC(=O)c2ccc(Br)o2)cc1 | -9.9% (inactive) |
| O=C(CSc1nnnn1-c1ccccc1)Nc1nsc(-c2ccc(Cl)cc2)n1 | 1.71% (inactive) |
| Cc1cc(S(=O)(=O)N(Cc2cccs2)Cc2ccccc2F)ccc1-n1cnnn1 | -3.2% (inactive) |
| CCNS(=O)(=O)c1cc(OC)c(Cl)cc1OC | -4.8% (inactive) |
| O=C(Nc1nc(COc2ccccc2)cs1)c1ccccc1F | -18.3% (inactive) |
| COc1ccc(CNC(=O)CN(Cc2ccc(OC)cc2)C(=O)CCC(=O)Nc2nccs2)cc1 | 0.987% (inactive) |
| COc1cc(Cl)ccc1NC(=O)COc1ccccc1C(=O)N1CCN(c2ccc(O)cc2)CC1 | -2.05% (inactive) |
| CCCN1C(=O)c2ccccc2NC1c1ccc(Cl)cc1 (stereo not given) | -1.06% (inactive) |
| CC(=O)c1cccc(NC(=O)CN(c2cccc(F)c2)S(C)(=O)=O)c1 | 3.17% (inactive) |
| COc1ccc(CNC(=O)COc2ccc(OC)cc2)cc1 | -4.06% (inactive) |
| COc1cccc(CNC(=O)CN(C)S(=O)(=O)c2cnc[nH]2)c1 | -2.62% (inactive) |
| COc1cccc(-c2cc(C(=O)Nc3ccncc3)c3ccccc3n2)c1 | 4.9% (inactive) |
| COc1cnc(-c2cccc(C(F)(F)F)c2)c(NC(=O)c2cc3ccccc3s2)n1 | -0.128% (inactive) |
| CCOc1ccc(N=Nc2c(C)[nH]n(-c3ccccc3)c2=O)cc1 | -5.21% (inactive) |
| O/N=C1\CC/C(=N\O)c2nn(-c3ccccc3Cl)nc21 | -1.62% (inactive) |
| O=C(CN1C(=O)NC2NC(=O)NC21)NC1CCCCC1 (stereo not given) | -5.35% (inactive) |
| COc1ccc(C(=O)/C(C#N)=N/Nc2cccc([N+](=O)[O-])c2)cc1 | -8.25% (inactive) |
| Cc1ccc(C(=O)COC(=O)c2cccc(NC(=O)c3ccc([N+](=O)[O-])cc3[N+](=O)[O-])c2)cc1 | -3.42% [at 16 µM] (inactive) |
| N#Cc1c(-c2ccccc2)c(-c2ccccc2)nn(CC(=O)NNC(=O)Nc2ccc(Cl)c(Cl)c2)c1=O | -10.7% (inactive) |
| N/C(=N\OC(=O)COc1ccc2ccccc2c1)c1ccncc1 | -14% (inactive) |
| COC(=O)c1c(-c2ccc(C)cc2)csc1NC(=O)C1CC=CCC1C(=O)O (stereo not given) | 11.9% (inactive) |
| Cc1ccc([N+](=O)[O-])cc1N=Nc1c(-c2ccc([N+](=O)[O-])cc2)[nH]n(C(N)=S)c1=O | 0.54% (inactive) |

| SMILES | activity change, negative = inhibition |
| --- | --- |
| CCc1noc(C)c1C(=O)Nc1cc(S(=O)(=O)N2CCOCC2)ccc1OC(C)C | -11.1% (inactive) |
| CCOC(=O)N1CCN(C2CC(=O)N(c3ccc(F)cc3)C2=O)CC1 (stereo not given) | -8.96% (inactive) |
| C[C@@H]1CN([C@H](C)CO)C(=O)c2cc(NC(=O)Nc3ccc(C(F)(F)F)cc3)ccc2O[C@H]1CN(C)S(=O)(=O)c1ccc(Cl)cc1 | -1.46% (inactive) |
| Cc1cc(=O)oc2c(CN3CCN(CCO)CC3)c(O)ccc12 | -6.12% (inactive) |
| O=C(NNC(=O)c1ccc([N+](=O)[O-])cc1)c1ccc(NS(=O)(=O)c2cccs2)cc1 | -2.28% (inactive) |
| Cc1cccc(C(=O)NNS(=O)(=O)c2ccc(F)cc2)c1O | -20.4% (inactive) |
| COc1cc(NC(=O)COC(=O)CC2CC3CCC2C3)cc(OC)c1 (stereo not given) | -13.2% (inactive) |
| CCSc1ccccc1C(=O)Nc1cc(C)on1 | -5.14% (inactive) |
| COC(=O)c1cc(C(=O)OCC(=O)NC2CCCC2)cc([N+](=O)[O-])c1 | -1.93% (inactive) |
| COc1cccc(C(=O)OCC(=O)NC(=O)NC2CCCC2)c1O | -9.96% (inactive) |
| CC(=O)NC(CCS(C)(=O)=O)C(=O)N1CCc2ccccc21 (stereo not given) | -7.29% (inactive) |
| COc1cccc(OCc2cc(C(=O)N(C)CCOc3ccc(C)cc3)no2)c1 | -4.38% (inactive) |
| CC(C)=NOc1cc(NC(=O)CCl)cc([N+](=O)[O-])c1 | 1.51% (inactive) |
| C/C(=N\NC(=O)COc1ccccc1)c1ccc(O)cc1 | -3.89% (inactive) |
| Nc1nnnn1/N=C/c1cc(Cl)cc(Cl)c1O | -12.6% (inactive) |
| O=C(O)Cn1c2ccccc2c2n[nH]c(=S)nc21 | -4.23% (inactive) |
| CCOC(=O)c1cc(NC(=O)c2ccc(Cl)cc2)c(=O)n2c1oc1ccc(Cl)cc12 | -3.91% (inactive) |
| S=c1nc[nH]c2c1sc1nc(-c3ccccc3)c3c(c12)CCCC3 | -9.92% (inactive) |
| Cc1ccc(C)c(NS(=O)(=O)c2ccc(NC(=O)CSc3ccc(Cl)cc3)cc2)c1 | 1.79% (inactive) |
| CCn1c(SCC(=O)Nc2ccc(N3CCOCC3)cc2)nnc1-c1ccncc1 | -6.22% (inactive) |
| Cc1ccc(OCc2nc(-c3ccccn3)no2)cc1 | -10.9% (inactive) |
| COc1ccc(CCNC(=O)c2ccc(NS(=O)(=O)c3ccc4[nH]c(=O)[nH]c4c3)cc2)cc1 | 1.58% (inactive) |
| COc1ccc(CCNC(=O)c2ccccc2NS(=O)(=O)c2c(F)cccc2F)cc1 | -11.5% (inactive) |
| CCC(C)(C)NC(=O)CN(C(=O)CCC(=O)Nc1nccs1)c1ccc2c(c1)OCO2 | -2.29% (inactive) |
| COc1ccc(COc2ccc3c(C)cc(=O)oc3c2)cc1 | 2.11% (inactive) |
| Cc1ccc(S(=O)(=O)N(C)CC(=O)OCC(=O)NC(=O)Nc2ccc3c(c2)OCCO3)cc1 | -15.2% (inactive) |
| CCOC(=O)c1ccc(NC(=O)c2nc[nH]c2C(=O)N(CC)CC)cc1 | -3.82% (inactive) |

| SMILES | activity change, negative = inhibition |
| --- | --- |
| COc1ccc(S(=O)(=O)N2CCC(C(=O)NCCC(=O)NCc3ccncc3)CC2)cc1 | -5.1% (inactive) |
| O=C(NCc1ccc(F)cc1)C(Cc1ccccc1)NS(=O)(=O)c1cccs1 (stereo not given) | -0.603% (inactive) |
| Cc1ccc(C)c(NC(=O)C(CC(=O)O)Cc2ccccc2)c1 (stereo not given) | 4.67% (inactive) |
| O=C(NC(Cc1ccccc1)C(=O)O)C1CCN(S(=O)(=O)c2ccccc2C(F)(F)F)CC1 (stereo not given) | -4.71% (inactive) |
| COC(=O)[C@H](Cc1ccccc1)NC(=O)NCc1ccc(C)cc1 | -8.21% (inactive) |
| C[C@H](CO)N1C[C@H](C)[C@H](CN(C)S(=O)(=O)c2cn(C)cn2)Oc2ccc(NC(=O)Nc3ccc(C(F)(F)F)cc3)cc2CC1=O | 2.87% (inactive) |
| NC(Cc1ccccc1)c1nn[nH]n1 (stereo not given) | -6.01% (inactive) |
| CN1CCN(NC(=O)c2ccc(S(=O)(=O)N3CCCCCC3)cc2)CC1 | 2.84% (inactive) |
| CC(=O)c1ccc(Oc2cc(-c3ccccc3)nc(-c3ccccc3)n2)cc1 | -5.3% (inactive) |
| O=C(O)c1cc2ccccc2cc1Nc1ccccc1 | -13.8% (inactive) |
| CCN(CC)CCCn1c(=S)[nH]c2cc(Cl)ccc2c1=O | -6.33% (inactive) |
| COC1=CC(=O)OC(CCc2ccc3c(c2)OCO3)C1 (stereo not given) | 2.47% (inactive) |
| Cc1ccc(C(=O)n2nc(C#N)c(C#N)c2N)cc1 | -4.3% (inactive) |
| N#Cc1ccc(OCC(=O)OCC(=O)Nc2ccc(N3CCOCC3)cc2)cc1 | -5.79% (inactive) |
| CC(=O)N1CCN(c2ccc(NC(=O)c3ccc(C(C)(C)C)cc3)cc2)CC1 | -6.95% (inactive) |
| O=C(Sc1ccc(Cl)cc1)c1ccccn1 | -4.7% (inactive) |
| Cn1c(N)c(S(=O)(=O)N2CCN(c3ccccc3Cl)CC2)c(=O)n(C)c1=O | -8.51% (inactive) |
| O=[N+]([O-])c1ccc(N2CCCCCC2)c2nonc12 | -8.88% (inactive) |
| CCc1c(C)sc(NC(=O)C2CC2c2ccccc2)c1C(N)=O (stereo not given) | -0.5% (inactive) |
| O=C(/C=C/c1ccc([N+](=O)[O-])cc1)/C=C/c1ccco1 | -4.48% (inactive) |
| Cc1c(C(=O)C(=O)N2c3ccccc3CC2C)c2ccccc2n1C (stereo not given) | -0.858% (inactive) |
| C=CCn1c(C)csc1=Nc1ccc(C(C)=O)cc1 | -4.17% (inactive) |
| O=C(c1cccc(S(=O)(=O)N2CCN(c3ccccc3)CC2)c1)N1CCCCCCC1 | -6.53% (inactive) |
| Cc1ccccc1-c1nnc(-c2cccc3ccccc23)o1 | -3.76% (inactive) |
